PubChem BioAssay (NCATS)
Values joined by “and” are separate entries in the source; they are usually repeats but may differ in a detail not shown here. Equal entries are not always repeated. Records with an inconclusive call do not appear. Unmarked numbers belong to inactive results. Active and inactive are the calls of the source. The call rests on the fitted dose curve; in most records, active means well fitted inhibition curve with a large enough effect; inconclusive means small, poorly fitted or top-dose-only effect; inactive means flat fitted curve, though single readings scatter.

What follows are compounds tested on KB-3-1 (assay: Cytotoxic Profiling of Annotated Libraries Using Quantitative High-Throughput Screening (AID 1296008; further: nearly all actives have a fitted effect of over 60% in size)). Settings: Five cell lines viability, CellTiter-Glo ATP luminescence, 48-72 h; max response: stronger effect = lower value.
Summary of the method: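 Cytotoxicity was measured as CellTiter-Glo ATP luminescence, read after 10 min at room temperature. Compound treatment of the cells lasted 48 or 72 hr at 37 degrees Celsius in a qHTS format.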
On the % scale 0 is the no-effect control and ±100 the full control effect; potency means the concentration at half of the fitted maximal effect.

Structure (SMILES)	max response	Potency	outcome
NC[C@H]1O[C@H](O[C@@H]2[C@@H](O)[C@@H](O[C@H]3O[C@H](CO)[C@@H](O)[C@H](N)[C@@H]3O)[C@H](N)C[C@@H]2N)[C@H](O)[C@@H](O)[C@H]1O	4.43%	–	–
CCc1cccc(CC)c1NC(=O)N1Cc2[nH]nc(NC(=O)c3ccc(N4CCN(C)CC4)cc3)c2C1	–	7.43 µM (active) and 4.61 µM (active)	–
CC(=O)O[C@]1(C(C)=O)CC[C@H]2[C@@H]3C=C(Cl)C4=CC(=O)[C@@H]5C[C@H]5[C@]4(C)[C@@H]3CC[C@@]21C	–	–	inactive
CON(C)C(=O)N1N=C(c2cc(F)ccc2F)S[C@]1(CCCN)c1ccccc1	–	0.0008 µM (active)	–
OC[C@H]1O[C@@H](O[C@H]2[C@@H](O)[C@@](O)(CO)O[C@@H]2CO)[C@H](O)[C@@H](O)[C@@H]1O	-0.101%	–	–
COc1cc(F)c(C(C)C)cc1-c1ccc(C(F)(F)F)cc1CN1C(=O)O[C@H](c2cc(C(F)(F)F)cc(C(F)(F)F)c2)[C@@H]1C	-11.6%	–	–
CCCC1OC2C[C@@H]3[C@H]4CCC5=CC(=O)C=C[C@]5(C)[C@H]4C(O)C[C@]3(C)[C@]2(C(=O)CO)O1 (some centres undefined)	-2.26%	–	–
COc1cc(CNC(=O)CCCCC=CC(C)C)ccc1O	-24.7%	–	–
C#CCN(C)CC1=Cc2ccccc2Oc2ccccc21	-4.88%	–	–
O=c1[nH]c(=O)n([C@H]2C[C@@H](O)[C@@H](CO)O2)cc1I	–	–	inactive
CNC(=O)[C@H](CC1=CN=C2C=CCC=C12)NC(=O)[C@@H](CC(=O)NO)CC(C)C	8.99%	–	–
Cc1c(C(=O)Nc2ccc(N3C[C@@H](C)O[C@@H](C)C3)nc2)cccc1-c1ccc(OC(F)(F)F)cc1	-8.91%	–	–
CC(C)(C)c1[nH]cnc1C=c1[nH]c(=O)c(=Cc2ccccc2)[nH]c1=O	–	2.41e-05 µM (active)	–
Nc1ncnc2c1c(-c1cccc(OCc3ccccc3)c1)cn2C1CC(CN2CCC2)C1 (centres undefined)	–	23.1 µM (active)	–
Cc1cc(C(C)Nc2ccccc2)c2nc(N3CCOCC3)cc(=O)n2c1 (centres undefined)	–	–	inactive
CSc1cccc(Nc2ncc3cc(-c4c(Cl)cccc4Cl)c(=O)n(C)c3n2)c1	7.1%	–	–
CO[C@H]1/C=C\O[C@@]2(C)Oc3c(C)c(O)c4c(O)c(c5c(nc6cc(C)ccn65)c4c3C2=O)NC(=O)C(C)=CC=C[C@H](C)[C@H](O)[C@@H](C)[C@@H](O)[C@@H](C)[C@H](OC(C)=O)[C@H]1C	-2.96%	–	–
CN1CCN(c2cccc(Nc3nc4c(-c5ccc(S(C)(=O)=O)cc5)cccn4n3)c2)CC1	–	–	inactive
CN(C(Cc1ccc(OS(=O)(=O)c2cccc3cnccc23)cc1)C(=O)N1CCN(c2ccccc2)CC1)S(=O)(=O)c1cccc2cnccc12 (centres undefined)	-3.12%	–	–
CCC(=O)OCC(=O)[C@@]1(OC(=O)CC)[C@@H](C)C[C@@H]2[C@H]3CCC4=CC(=O)C=C[C@]4(C)[C@@]3(F)[C@@H](O)C[C@@]21C	–	–	inactive

Structure (SMILES)	max response	Potency	outcome
CC(C)C[C@@H](N)[C@H](O)C(=O)N[C@H](C(=O)N[C@H](C(=O)N[C@@H](CC(=O)O)C(=O)O)C(C)C)C(C)C	4.23%	–	–
CN(C)N=Nc1nc[nH]c1C(N)=O	–	4.69 µM (active)	–
C[C@@H](O[C@H]1OCCN(Cc2n[nH]c(=O)[nH]2)[C@@H]1c1ccc(F)cc1)c1cc(C(F)(F)F)cc(C(F)(F)F)c1	–	26.4 µM (active)	–
CC(C)(C)c1nc(-c2cccc(NS(=O)(=O)c3c(F)cccc3F)c2F)c(-c2ccnc(N)n2)s1	-15.7% and -13.9%	–	–
CNC(=O)c1cc(COc2nnc(Nc3ccc(Cl)cc3)c3ccoc23)ccn1	-2.71%	–	–
CCNC(=O)CCCC=CC[C@@H]1[C@H](C=CC(O)CCc2ccccc2)[C@@H](O)C[C@@H]1O (some centres undefined)	9.82%	–	–
Cc1nc(NC(=O)N2CCC[C@@H]2C(N)=O)sc1-c1csc(C(C)(C)C)n1	–	13.2 µM (active)	–
O[C@@H](COc1cccc2ncccc12)CN1CCN(C2c3ccccc3[C@@H]3[C@H](c4ccccc42)C3(F)F)CC1 (some centres undefined)	2.31%	–	–
CC(C)[C@H](O)C(=O)N[C@@H](C)C(=O)N[C@@H]1C(=O)N(C)CCc2ccccc21	-11.2%	–	–
N#CC1(c2cccc(C(=O)Nc3cc(Oc4ccc5nc(NC(=O)C6CC6)sc5n4)ccc3F)c2Cl)CC1	-20.5% and -13.3%	–	–
CN1CC(=O)NC1=NC(=O)Nc1cccc(Cl)c1	5.76%	–	–
CCCCCOC(=O)Nc1nc(=O)n([C@@H]2O[C@H](C)[C@@H](O)C2O)cc1F (some centres undefined)	-1.34%	–	–
O=C1Nc2ccc(I)cc2C1=Cc1cc(Br)c(O)c(Br)c1	8.65%	–	–
O=S(=O)(O)c1ccc2cc(N=Nc3cc(S(=O)(=O)O)c4cccnc4c3O)ccc2c1	-11.7% and -5.81%	–	–
CCN(CCO)CCCOc1ccc2c(Nc3cc(CC(=O)Nc4cccc(F)c4)[nH]n3)ncnc2c1	-29.8%	–	–
N#Cc1ccc(Oc2ccc3c(c2)COB3O)cc1	-8.17% and -9.93%	–	–
CC(C)CN(C[C@@H](O)[C@H](Cc1ccccc1)NC(=O)O[C@H]1CO[C@H]2OCC[C@H]21)S(=O)(=O)c1ccc(N)cc1	–	–	inactive
COc1cc2c(cc1OC)CC(=O)N(CCCN(C)C[C@H]1Cc3cc(OC)c(OC)cc31)CC2	6.36%	–	–
OC[C@H]1O[C@@H](OCCc2ccc(O)cc2)[C@H](O)[C@@H](O)[C@H]1O	-11.7%	–	–
